# Assay outcomes deposited in PubChem BioAssay by National Center for Advancing Translational Sciences (NCATS).
# VDR inhibitor = blocks the human vitamin D receptor; actives 0.93% (n = 400,000); VDR-SRC2-3 peptide fluorescence polarization, 2 h; Potency, µM, inactives show max response, negative = inhibition, hits mostly inhibitors; AID 504847
#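 Inhibition of the VDR/SRC2-3 peptide interaction is quantified by fluorescence polarization. Compounds (23 nl, pintool) incubate with the reagents for 2 hours at ambient room temperature.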
# TrxR1 substrate = is turned over as a substrate by rat TrxR1. O89049. purified TrxR1 substrate turnover, NADPH consumption readout. Potency, µM (titrated, usually from 114 µM), for the others: top-dose activity change, negative = substrate turnover. actives 0.01% (n = 390,000). AID 588456; note: nearly all actives have a fitted effect of over 50% in size
# Target sequence (O89049 whole entry, looked up): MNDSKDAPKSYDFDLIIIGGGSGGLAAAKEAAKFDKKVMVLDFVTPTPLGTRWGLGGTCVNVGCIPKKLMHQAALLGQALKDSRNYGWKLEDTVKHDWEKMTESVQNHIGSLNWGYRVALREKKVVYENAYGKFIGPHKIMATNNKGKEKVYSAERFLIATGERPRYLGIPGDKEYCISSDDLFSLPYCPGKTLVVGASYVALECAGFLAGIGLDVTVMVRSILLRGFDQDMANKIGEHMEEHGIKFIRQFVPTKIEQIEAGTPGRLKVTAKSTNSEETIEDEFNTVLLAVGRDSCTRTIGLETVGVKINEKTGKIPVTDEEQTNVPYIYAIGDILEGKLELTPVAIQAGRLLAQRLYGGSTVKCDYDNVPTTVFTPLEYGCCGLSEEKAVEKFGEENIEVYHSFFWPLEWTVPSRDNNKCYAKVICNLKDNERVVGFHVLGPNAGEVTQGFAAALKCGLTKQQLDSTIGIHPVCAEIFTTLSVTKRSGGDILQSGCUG
#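 Rat TrxR1, dispensed at 90 nM, was prereduced with 400 uM NADPH (final) for 5 min at ~22 deg C, then incubated with compound 15 min before 400 uM selenite. A first-read NADPH fluorescence drop versus no-compound background flagged substrates.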
# TrxR1 inh = blocks rat thioredoxin reductase 1 | O89049 | recombinant rTrxR1, NADPH fluorescence consumption, selenite substrate | Potency, µM (top dose mostly 114 µM), without a hit: at the highest dose activity change, negative = inhibition, usual class: inhibitors | actives 1% (n = 390,000) | AID 588453; note: nearly all actives have a fitted effect of over 65% in size
#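 Rat TrxR1 (90 nM in the dispensed reagent) was pre-reduced with 400 uM NADPH for 5 min at room temperature, then incubated with compound for 15 min. After 400 uM selenite was added, NADPH fluorescence (Ex 340/Em 450 nm) was followed for 8 min.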
# GCN5L2 inh = blocks human GCN5L2 histone acetyltransferase; GCN5L2 HAT assay, ThioGlo1 CoA-SH fluorescence; Potency, µM (series often up to 58.9 µM), for inactives: at the highest dose activity change, negative = inhibition, usual class: inhibitors; actives 0.21% (n = 390,000); Q92830; AID 504327
#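 Preincubate 20nM GCN5L2 with compound 15 min, RT → add 50uM ThioGlo1 + 75uM H3(1-25) + 70uM acetyl-CoA → read fluorescence 0 and 20 min. Primary qHTS; fluorescent artifacts likely.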
# Starred values were filed as active, the others as inactive; u = inconclusive; x = no result given; ! = not confirmed by another sample; [ ] = another dose, or the depositor's remark. Sampled rows, rich in hits. Any-hit rate of the full collection: about 1.8%. Calls come from the whole dose curve; as a rule, active = well fitted curve in the direction sought with a large enough effect; inconclusive = small, poorly fitted or top-dose-only effect, or another doubt; inactive = no such curve, though single readings can be large; an effect the other way counts as inactive or inconclusive. % is set by controls: 0 for no effect and ±100 for the full control effect; potency is the fitted concentration of half-maximal effect.
SMILES,VDR inhibitor,TrxR1 substrate,TrxR1 inh,GCN5L2 inh
O=C(O)/C=C/S(=O)(=O)c1ccc2ccccc2c1,-18%,7%,11µM*,1%
C=CCOC(=O)C1=C(C)OC(N)=C(C#N)C1c1c(C)nn(-c2ccccc2)c1Cl (configuration not stated),8%,8%[57.1 µM],10%[57.1 µM],-9%
COc1ccc(CCSc2n[nH]c(C(C)C)n2)cc1,x,0%,12%,x
O=C1OC(c2ccccc2)/C(=C(/O)c2ccccc2)C1=O (configuration not stated),-30%,-11%,-32%,1%
CCC(COC(=O)c1ccccc1)Oc1cc(NCc2ccccc2)c2ncn(C(C)C)c2c1 (configuration not stated),79µM*,-12%,-3%,-14%
CC(C)CN(CCCNC(=O)CN1C(=O)COc2ccc(S(=O)(=O)N3CCCCCC3)cc21)CC(C)C,-16%,5%,56µM*!,-8%
COc1ccc(C(=O)c2cn(Cc3ccccc3F)c3ccc(F)cc3c2=O)cc1,0%,-4%,13%,-16%
CCC(=O)N(CCC(c1ccc(C)cc1)c1ccco1)Cc1ccco1 (configuration not stated),u,-2%,35µM*,u
Cc1ccc(S(=O)(=O)CCC(=O)N(CCCN2CCOCC2)c2nc3ccccc3s2)cc1,1%,-2%,28µM*,-2%
Cc1cc(=O)oc2c(CN3CCCC3)c(O)ccc12,25%,836%,18µM*,-28%
CC(=O)N1CCN(CC(=O)Nc2ccccc2Sc2ccc(Cl)cc2)CC1,-14%,2%,-8%,14%
CCc1cccc(C)c1NC(=O)c1ccoc1C,-1%,-1%,20µM*,1%
O=C(COc1ccccc1)N(Cc1cccnc1)c1nc2ccc(F)cc2s1,16%,-4%[57.1 µM],0%[57.1 µM],-5%
CN1CCN(c2ncc3nc(-c4ccccc4)c(=O)n(-c4ccccc4)c3n2)CC1,1%,x,x,22µM*
O=C(O)CCCCC1CCSS1 (configuration not stated),3%,-4%,-4%,3.2µM*
CCN1C(=O)[C@H]2[C@@H](c3ccc(-c4ccc(F)cc4)cc3)N[C@@](C)(C(=O)OC)[C@H]2C1=O,-7%,-5%[57.1 µM],u,1%
CCCCCCCN(C(=O)CCl)c1cccc(C)c1,u,4%,40µM*,-5%
CCN[C@@H]1CN(CCCOC)S(=O)(=O)c2sc(S(N)(=O)=O)cc21,1%,x,x,7%[21.4 µM]
c1ccc(-c2nc3c([nH]2)CCc2nonc2-3)cc1,2%,5%,-39%,-1%
Clc1cccc[n+]1CCc1ccccc1,x,8%,45µM*,x
CCCC(O)(CCC)C(=O)NN1CCCCC1,79µM*,2%,7%,-11%
COc1cccc(NC(=O)CSc2ccc(-c3sc(C)nc3C)nn2)c1,-15%,-5%,3%,-6%
COc1ccc(C(C)=O)cc1COC(=O)c1cc(=O)c2ccccc2o1,-12%,13%[0.0914 µM],13µM*,-3%
Fc1ccc(COc2ccccc2C(=S)N2CCCC2)cc1,50µM*,7%[57.1 µM],-6%[57.1 µM],-21%
NC(=O)COC(=O)c1ccccc1OCC(=O)Nc1ccc(Br)cc1,x,4%,1%,x
SMILES,VDR inhibitor,TrxR1 substrate,TrxR1 inh,GCN5L2 inh
Cc1c(Cl)cccc1Nc1ccccc1C(=O)O,45µM*!,3%,8%,-12%
CCCC(=O)Oc1ccc2[nH]c(C(=O)c3cc4ccccc4[nH]3)cc2c1,x,7%,9%,x
O=C(NCc1ccccc1)c1nc(S(=O)(=O)Cc2ccccc2)ncc1Cl,u,-2%,2.8µM*!,u
O=C(c1cccc(F)c1)N1CCC2(CCCN(c3ncccn3)C2)CC1,-8%,x,x,-6%
O=C(Nc1ccc(-c2nc3ncccc3o2)cc1)c1ccc(Br)o1,0%,48%,-23%,-12%
Cc1noc(C)c1-c1ccc2ncnc(NC3CCNCC3)c2c1,45µM*,x,x,u
Cc1ccc(NC(=O)c2cnn3c2NC(=C2CC2)C=C3C(F)F)cc1C,x,4%,16%,x
CCOC(=O)N1CC=C2C(C#N)=C(N)C(C#N)(C#N)[C@H](c3cccs3)C2C1 (some centres not stated),-9%,9%[57.1 µM],-19%,-3%
CCN1CCOC(=O)C1CC(=O)Nc1cc(Cl)ccc1C (configuration not stated),u,4%,11µM*,-10%
CCOC(=O)C(=CNNc1ccccc1)C(=O)OCC,50µM*,8%[57.1 µM],-85%,-2%
Cc1ccc(NC(=O)c2cc(-c3ccc(C)o3)nc3ccccc23)cc1,-17%,11%,11µM*,-5%
CCCSc1ncc(Cl)c(C(=O)N(Cc2ccccc2)c2ccc(OC)cc2)n1,6%,2%,26%,-5%
COc1cc(C)c(/C=C/C(C)=C/C=C/C(C)=C/C(=O)O)c(C)c1C,45µM*!,-4%,5%,25µM*
COc1cc(C2Nc3cccc4cccc(c34)N2)ccc1OC(C)=O,-22%,1%,10µM*,-19%
O=C(O)c1ccc(NC2=C(n3nnc4ccccc43)C(=O)c3ccccc3C2=O)cc1,13%,-5%,7.1µM*,-3%
Cc1cccc(N2CCN(C(=O)Cn3ncc4c5ccccc5n(C)c4c3=O)CC2)c1C,9%,7%,6%,-2%
